In PubChem BioAssay (NCATS):
Inconclusive results are not listed. Active and inactive are the calls of the source. Calls come from the whole dose curve; as a rule, active = well fitted activation curve with a large enough effect; inconclusive = small, poorly fitted or top-dose-only effect, or effect the other way; inactive = flat fitted curve, though single readings scatter.

Test: qHTS Assay for Identification of Small Molecule Agonists for Thrombopoietin (TPO) Signaling Pathway (AID 917)
Conditions: TPO signaling pathway reporter cells, agonist qHTS, stimulated with TPO at its EC50; series mostly up to 38.5 µM; activity, positive = activation: at the top concentration
Protocol: NIH Molecular Libraries Screening Centers Network [MLSCN]
NIH Chemical Genomics Center [NCGC]
The thrombopoietin (TPO) signaling pathway was assayed in murine Ba/F3 cells stably transfected with the human TPO receptor and a luciferase reporter gene controlled by the Glycoprotein IIb promoter (provided by Axxam). BaF3 cells are an IL-3-dependent pro B cell line that upon TPO stimulation, undergo cell division and induce the megakaryocyte marker, Glycoprotein IIb. The assay was screened at the EC50 of TPO (26 pM) to identify activators of the pathway.
NCGC Assay Protocol Summary:
Cells were maintained at 37 C and 5% CO2in RPMI with 10% fetal bovine serum, 0.5 ng/mL murine IL-3, 100U/ml penicillin and 100 ug/ml streptomycin. Prior to plating, cells were incubated overnight in medium without IL-3. Cells were plated at 250 cells/5uL/well into white solid 1536-well plates, 23 nL of compounds were delivered by a pin tool, and 1 uL of TPO (26 pM final concentration in IL-3 deficient medium) was added. Following 24 hrs of incubation at 37 C and 5% CO2, 4 uL of Steadylite detector mix (PerkinElmer) was added, the plates incubated at room temperature for 10 min and luminescence was measured for 10 s and 2X binning by a ViewLux detector (Perkin Elmer).
% is set by controls: 0 for no effect and ±100 for the full control effect.

Question: For `N[C@@H]1CONC1=O`, which outcome is on record?
Answer: The outcome was “inactive”.

Question: Which “activity, positive = activation” value does the source give for `CC(C)NCC(O)COc1ccc(COCCOC(C)C)cc1` (stereo unspecified) here?
Answer: The value was 11% (inactive).

Question: With `Cc1cn[nH]c1` as the compound, how does the “activity, positive = activation” value read?
Answer: Its value is 8.4% (inactive).

Question: For `NS(=O)(=O)c1cc2c(cc1Cl)NC=NS2(=O)=O`, which “activity, positive = activation” value is on record?
Answer: Its value is -17.5% (inactive).

Question: With `Cn1cnc([N+](=O)[O-])c1Sc1ncnc2nc[nH]c12` as the compound, how does the “activity, positive = activation” value read?
Answer: The value was -23% (inactive).

Question: With `CNC[C@H](O)c1cccc(O)c1` as the compound, how does the “activity, positive = activation” value read?
Answer: The value was -7.98% (inactive).

Question: For `NC(N)=NC(=O)c1nc(Cl)c(N)nc1N`, which “activity, positive = activation” value is on record?
Answer: Its value is -6.75% (inactive).

Question: For `NNCCc1ccccc1`, which “activity, positive = activation” value is on record?
Answer: The value was 14.6% (inactive).

Question: Which “activity, positive = activation” value does the source give for `Cc1[nH]c(=O)c(C#N)cc1-c1ccncc1` here?
Answer: Its value is 10.7% (inactive).

Question: Which “activity, positive = activation” value does the source give for `C[C@]12CCC(=O)C=C1CC[C@@H]1[C@@H]2[C@@H](O)C[C@@]2(C)[C@H]1CC[C@]2(O)C(=O)CO` here?
Answer: Its value is -18% (inactive).

Question: Which “activity, positive = activation” value does the source give for `N=c1nc(N2CCCCC2)cc(N)n1O` here?
Answer: Its value is -21.2% (inactive).

Question: Which “activity, positive = activation” value does the source give for `O=c1n(CCCN2CCN(c3cccc(Cl)c3)CC2)nc2ccccn12` here?
Answer: The value was -12.4% (inactive).

Question: For `Cc1[nH]c(=O)c(C#N)cc1-c1ccc2nccn2c1`, which “activity, positive = activation” value is on record?
Answer: Its value is -12.6% (inactive).

Question: With `Clc1cccc(Cl)c1NC1=NCCN1` as the compound, how does the “activity, positive = activation” value read?
Answer: Its value is -15.5% (inactive).

Question: Which “activity, positive = activation” value does the source give for `O=c1[nH]cnc2[nH]ncc12` here?
Answer: Its value is -20.4% (inactive).

Question: Which “activity, positive = activation” value does the source give for `Nc1nc2ccc(OC(F)(F)F)cc2s1` here?
Answer: Its value is 7.1% (inactive).

Question: Which “activity, positive = activation” value does the source give for `CCOC(=O)C1=C[C@@]2(CC)CCCN3CCc4c(n1c1ccccc41)[C@H]32` here?
Answer: Its value is -17.2% (inactive).

Question: With `CC(=O)Oc1ccccc1C(=O)O` as the compound, how does the “activity, positive = activation” value read?
Answer: The value was -7.13% (inactive).

Question: With `C1COC(NC(C2CC2)C2CC2)=N1` as the compound, how does the “activity, positive = activation” value read?
Answer: Its value is -11.4% (inactive).

Question: With `O=NN(CCCl)C(=O)NCCCl` as the compound, how does the “activity, positive = activation” value read?
Answer: The value was -18.9% (inactive).

Question: Which “activity, positive = activation” value does the source give for `CCCCNc1cc(C(=O)O)cc(S(N)(=O)=O)c1Oc1ccccc1` here?
Answer: The value was -4.38% (inactive).

Question: With `CCCC(CCC)C(=O)O` as the compound, how does the “activity, positive = activation” value read?
Answer: The value was 2.56% (inactive).

Question: Which “activity, positive = activation” value does the source give for `CC(C)(Sc1ccc(CCN(CCCCC2CCCCC2)C(=O)NC2CCCCC2)cc1)C(=O)O` here?
Answer: The value was -12.3% (inactive).

Question: With `Nc1nc2c(ncn2COCCO)c(=O)[nH]1` as the compound, how does the “activity, positive = activation” value read?
Answer: Its value is -18.7% (inactive).

Question: With `NC(=O)c1cnccn1` as the compound, how does the “activity, positive = activation” value read?
Answer: The value was 5.55% (inactive).

Question: Which “activity, positive = activation” value does the source give for `Cc1ccc(N(CC2=NCCN2)c2cccc(O)c2)cc1` here?
Answer: Its value is -25.5% (inactive).
